The values below come from PubChem BioAssay (NCI).

Structures are written as SMILES. Compounds without any hit were thinned out: in the full panel of roughly 83,000, 20% have a hit.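 Compound tested at a single concentration for 48 hours in 96-well plates; a percent growth value below 10 was scored as active.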 Values without a mark were called inactive. Calls of active or inactive are those of the source.

Common to all, as to assay: NCI-60 one-dose screen, 48 h (100 = growth as untreated, 0 = no growth, -100 = all killed)
What all share (conditions): 10 µM unless noted

For test [1], the system named is NCI-H23 lung.
The test system of test [2] is NCI-H226 lung.
For test [3], the system named is HOP-62 NSCLC.
Test [4] relates to NCI-H460 lung.
Test [5] has as its system HOP-92 NSCLC.
Test [6] concerns NCI-H522 lung.
In test [7] the test system is A549/ATCC NSCLC.
The subject of test [8] is 786-0 renal.
Test [9] concerns COLO 205 colon.
The subject of test [10] is NCI-H322M lung.

As to `CCN1CCN(C(=O)[C@]23CCC(C)(C)C[C@@H]2C2=CC[C@@H]4[C@@]5(C)CCC(=O)C(C)(C)[C@@H]5CC[C@@]4(C)[C@]2(C)CC3)CC1`, the growth in test [1] was 64.9%; in [2] it was 71%; in [3], 78.8%; in test [4] it was 25.5%; in [5] it was 44.9%; in test [6] it was 44.7%. Moreover, the growth in [7] was 46.1%; in [8] it was 50.5%; in test [9], 44.2%.

Take `Cn1cc(C(=O)c2nc(-c3c[nH]c4ccccc34)no2)c2cc(F)ccc21`: the growth in [1] was 65.1%; in test [2], 75.7%; in test [3], 30.5%; in test [4], 14.1%; in test [5] it was 43.6%; in test [6], 2.36% (active). The growth in test [7] is 40.6%; in [8], 54.6%.

As for `Oc1c(I)cc(I)cc1CNCCN(Cc1ccccn1)Cc1ccccn1`, the growth in test [1] is -14% (active); in test [2], -65.1% (active); in test [3], -65.1% (active); in [4] it was -56.5% (active); in test [5], -61.8% (active); in test [6] it was -27.6% (active). The values for the growth in test [7], in test [8] and in [9] were -33.3% (active), -95.2% (active) and -34.6% (active), respectively.

With `COC(=O)/C=C1/SC(=Nc2ccc(C(F)(F)F)cc2)N(CCc2c[nH]c3ccc(O)cc23)C1=O`, the growth in [1] was 18.6%; in test [2], 1.54% (active); in test [3], -26.6% (active); in test [4] it was -60% (active); in test [5], -54% (active); in [6], -40.6% (active). Also, the growth in test [7] is 18.1%; in [8], -59.5% (active); in test [9] it was -58.9% (active).

As for `Nc1n[nH]c2cccc(C#Cc3cccc(NC(=O)c4cc(F)cc(C(F)(F)F)c4)c3)c12`, the growth in test [1] was 65.8%; in test [2], 46.6%; in [3] it was 95.2%; in [4], 77.8%; in test [5], 39.1%; in test [6], 62.6%. Moreover, the growth was 84.4% in test [7], 86.4% in [8] and 83.7% in test [9].

Regarding `Cc1c[n+](Cc2ccc3ccccc3c2)cn1Cc1ccc2ccccc2c1`, the growth was 27.7% in [1]; 31.8% in test [2]; 33.2% in test [3]; 21.9% in [4]; -20.9% (active) in test [5]; -17.9% (active) in [6]. The results for the growth in test [7], in [8] and in [9] were 60.5%, 41% and -78.7% (active), respectively.

In the case of `Cc1ccc2c(c1)=C/C(=C\c1cc(-c3ccccc3)oc1O)C(=O)N=2`, the growth in test [1] is 95.3%; in test [2], 106%; in test [3] it was 101%; in test [4], 113%; in test [5], 87.4%; in [6] it was 97.4%. For the same molecule, the figures for the growth in [7], in test [8] and in [9] were 105%, 91.4% and 108%, respectively.

Take `COc1cc2ncnc(Nc3ccc(F)c(Cl)c3)c2cc1OCC(=O)N1CCN(c2ccccc2)CC1`: the growth is 88% in test [1]; 92.5% in test [2]; 103% in test [3]; 95.6% in test [4]; 86.8% in test [5]; 79.9% in test [6]. For the same molecule, the growth in [7] is 82.9%; in [8], 85.6%; in test [9], 112%.

`CN(C)S(=O)(=O)c1cccc(C(=O)Nc2nc(-c3ccc(F)c(F)c3)cs2)c1`: the growth in [1] is 45.7%; in test [2], 46.7%; in [3], 99.5%; in test [4], 49.4%; in test [5] it was 67.1%; in test [6] it was 25.2%. Besides, the growth was 60.1% in [7], 64.9% in test [8] and 103% in test [9].

Regarding `CCC(C(=O)[C@@H](C)[C@@H](O)[C@H](C)[C@@H]1O[C@@H]([C@@H](CC)C(=O)ONC(=O)c2ccccc2)CC[C@@H]1C)[C@H]1O[C@]2(C=CC(=O)[C@]3(CC[C@@](C)([C@H]4CC[C@](O)(CC)[C@H](C)O4)O3)O2)[C@H](C)C[C@@H]1C` (stereo not given in full), the growth in [1] is -49.7% (active); in test [2], 42%; in test [3], 26.5%; in test [4] it was -57.8% (active); in test [5] it was -62.2% (active); in test [6] it was -25.9% (active). The growth in test [7] is -19.6% (active); in [8], 9.1% (active); in test [9], -26% (active).

Regarding `CCN(CC)CCn1c2ccc(O)cc2c2sc3cc(O)ccc3c(=O)c21`, the growth in test [1] was 25.8%; in test [2] it was 68.2%; in test [3] it was 38.4%; in test [4], 8.46% (active); in test [5], 60.5%; in test [6], 35.1%. In addition, the values for the growth in test [7], in test [8] and in test [9] were 21.6%, 27% and 30.3%, respectively.

For `C=C(CBr)[C@@H]1CC[C@]2(C(=O)O)CC[C@]3(C)[C@H](CC[C@@H]4[C@@]5(C)CCC(=O)C(C)(C)[C@@H]5CC[C@]43C)[C@@H]12`, the growth in test [1] is 85.8%; in [2], 73.2%; in test [3] it was 112%; in test [4], 81.3%; in test [6], 46.5%; in test [7] it was 57.7%. In addition, the growth is 106% in [8] and 99.9% in [9].

Consider `O=S(=O)(NCCCNc1nccc(-c2c(-c3ccc(F)c(O)c3)nc3sccn23)n1)c1ccccc1`, for which the growth in test [1] was 58.3%; in test [2], 97.7%; in test [10], 87.7%; in test [3] it was 89.1%; in test [4], 62.2%; in [6], 52.1%. Also, the values for the growth in test [7], in test [8] and in [9] were 63.8%, 87.2% and 30.4%, respectively.

Turning to `CC(C)=CC(=O)OCC(=O)O[C@@H]1C[C@]2(C(C)C)O[C@@]1(C)[C@@H]1CC[C@@H](C)[C@H]1[C@@H]2OC(=O)/C=C/c1ccccc1`, the growth is 76% in test [1]; 55.5% in test [2]; 96.7% in test [3]; 93.5% in test [4]; 61% in test [5]; 70.4% in [6]. In addition, the results for the growth in test [7], in [8] and in test [9] were 83.4%, 66% and 106%, respectively.

As for `COc1ccc(NC(=O)c2sc3nc(C)c(C(=O)/C=C/c4ccccc4)cc3c2N)cc1`, the growth in [1] was 63%; in [2], 65.6%; in [3], 60.8%; in test [4] it was 6.63% (active); in [5], 109%; in [6], 41.7%. Also, the growth is 34% in test [7], 2.08% (active) in [8] and 72.8% in test [9].

Turning to `NC(=O)c1cccc(-n2ccc3cc(NC(=O)c4ccc(N5CCOCC5)c(C(F)(F)F)c4)ccc32)n1`, the growth in test [1] is 77.5%; in test [2], 66.3%; in test [3], 44.5%; in test [4] it was 43.8%; in test [5] it was 66.8%; in test [6] it was 58.9%. The values for the growth in test [7], in test [8] and in test [9] were 42.7%, 19.1% and 34.4%, respectively.

For `Oc1c(Br)cc(Br)c2ccc(Cn3cc(-c4ccccc4C(F)(F)F)nn3)nc12`, the growth in test [1] was 106%; in [2], 98.6%; in [3] it was 103%; in test [4] it was 101%; in test [5], 88.8%; in [6], 24.6%. Further, the growth in [7] was 99.6%; in test [8], 105%; in test [9], 95.7%.

`Clc1cccc(Nc2ncnc3ccc(-c4cnc5[nH]ccc5c4)cc23)c1`: the growth in [1] was 84.4%; in test [2], 80%; in [3], 86.9%; in test [4] it was 78.3%; in [5], 94.5%; in [6], 33.9%. Besides, the growth in test [7] was 50.1%; in test [8], -19.6% (active); in test [9], 83.4%.

`COc1ccc(C(=O)Nc2cccc(-c3cc(=O)c4c(OC)c(OC)c(OC)cc4o3)c2)cc1`: the growth in test [1] was 57.5%; in test [2] it was 69.9%; in test [3] it was 72.5%; in test [4] it was 42.1%; in [5], 6.67% (active); in [6] it was 44.5%. Also, the growth is 64.7% in test [7], 55% in test [8] and 73.1% in test [9].

`Clc1cc(Cl)c(Cl)c(-c2nnc(SCc3ccncc3Br)o2)c1`: the growth in test [1] was 87.7%; in test [2], 98%; in test [10] it was 102%; in test [3], 82.5%; in test [4], 95.9%; in [6] it was 83.8%. Also, the growth in test [7] was 153%; in test [8] it was 93.7%; in [9], 110%.

For `C=CCN=c1sc2c(n1NC(=O)c1cc3ccc1CCc1ccc(cc1)CC3)C(=O)c1ccccc1C2=O`, the growth was -34.1% (active) in test [1]; 48.5% in test [2]; 19.5% in test [3]; 12.7% in test [4]; 21.5% in test [5]; -20.2% (active) in [6]. Also, the growth in [7] was 23.3%; in [8], -21.8% (active); in test [9], 19.2%.

In the case of `COc1ccc(Nc2ncc(Br)c(NCCCNC(=O)c3cccs3)n2)cc1`, the growth is 39.2% in [1]; 33.1% in test [2]; 22.6% in test [3]; 25.1% in [4]; 30% in test [5]; 61.3% in [6]. Further, the figures for the growth in test [7], in test [8] and in test [9] were 42.9%, 34.3% and 33.2%, respectively.

For the molecule `CCCCNC(=O)CC1=C(C)/C(=C/c2[nH]c(-c3ccc[nH]3)cc2OC)N=C1C`, the growth in [1] is 48.6%; in test [2] it was 36.7%; in test [3] it was 50.5%; in [4], 7.8% (active); in test [5], -19.8% (active); in [6], 17%. Also, the results for the growth in [7], in test [8] and in test [9] were 12.4%, 16.1% and 17.2%, respectively.

Turning to `O=c1c2cccc3c(N4CCCC4)ccc(c32)c2nc3ccccc3n12`, the growth was 68.2% in test [1]; 55.3% in [2]; 66.1% in [3]; 16.1% in test [4]; 40.7% in test [5]; 71.2% in [6]. Besides, the growth in test [7] was 35.6%; in test [8] it was 88.3%; in test [9], 63.6%.

In the case of `CCOC(=O)c1csc(NC(=O)COc2ccc(/C=C3\Oc4ccccc4C3=O)cc2)n1`, the growth in test [1] is 86.5%; in test [2] it was 108%; in [3] it was 72.6%; in test [4], 95.4%; in test [5], 102%; in test [6], 55.1%. The values for the growth in [7], in test [8] and in test [9] were 88.7%, 68.4% and 112%, respectively.

Regarding `CCOC(=O)c1c(NC(=O)c2cccc(C(F)(F)F)c2)sc2c(CN(C)C)c(O)ccc12`, the growth was 93.1% in test [1]; 101% in test [2]; 96.7% in test [3]; 2.61% (active) in test [4]; -1.17% (active) in test [5]; 71.9% in [6]. Further, the values for the growth in test [7], in [8] and in [9] were 60.8%, 12.1% and 19%, respectively.

As to `CCOc1nc(-c2ccccc2)cc2c(O)c(C(=O)N/N=C/c3ccccc3)[nH]c(=O)c12`, the growth is 111% in [1]; 106% in test [2]; 115% in test [3]; 114% in [4]; 107% in [5]; 74.4% in test [6]. For the same molecule, the growth in test [7] is 114%; in [8], 112%; in [9], 111%.

For `CCOC(=O)C1=C(c2ccccc2)N=C2SC=C(c3ccc(Cl)cc3)N2C1c1ccc(Br)cc1` (stereo not given), the growth in test [1] was 69.8%; in [2] it was 76.6%; in test [3], 90.7%; in test [4], 85%; in test [5] it was 56.1%; in test [6], 69.3%. Also, the growth was 84.5% in [7], 80.6% in [8] and 83.1% in [9].
